SMILES strings stand for the structures. “And” between values parts separate entries of the source, which are not always exact repeats. Equal entries are not always repeated. The source made the active and inactive calls. Where a call stands in place of a potency, no number is given. The call rests on the fitted dose curve; in most records, active means well fitted inhibition curve with a large enough effect in the repeat runs (not every such curve was filed as active); inconclusive means weak or mixed curves; inactive means flat fitted curve, though single readings scatter.

Chain of Thyrotropin-releasing hormone receptor (Homo sapiens) (P34981 whole entry, looked up): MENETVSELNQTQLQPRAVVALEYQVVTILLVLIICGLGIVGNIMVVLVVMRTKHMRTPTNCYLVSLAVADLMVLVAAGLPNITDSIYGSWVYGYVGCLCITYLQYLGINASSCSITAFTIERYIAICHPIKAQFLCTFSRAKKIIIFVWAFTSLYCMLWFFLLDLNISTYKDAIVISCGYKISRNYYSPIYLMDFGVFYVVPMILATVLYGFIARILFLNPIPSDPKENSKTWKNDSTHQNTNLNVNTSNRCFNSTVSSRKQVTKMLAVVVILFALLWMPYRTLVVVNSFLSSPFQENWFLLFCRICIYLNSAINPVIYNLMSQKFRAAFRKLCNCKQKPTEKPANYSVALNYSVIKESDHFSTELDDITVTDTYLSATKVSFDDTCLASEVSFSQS

In the assay the target is Thyrotropin-releasing hormone receptor (Homo sapiens) (UniProt P34981). The experiment in a line: qHTS assay to identify small molecule antagonists of the thyrotropin-releasing hormone receptor (TRHR) signaling pathway (AID 1346877). The note with it: TRHR-HEK293, TRH-induced calcium fluorescence, antagonist mode; series mostly up to 51.3 µM. From the text:
National Center for Advancing Translational Sciences [NCATS]
NIH Chemical Genomics Center [NCGC]
U.S. Environmental Protection Agency [EPA]
National Institutes of Environmental Health Sciences [NIEHS]
National Toxicology Program [NTP]
U.S. Food and Drug Administration [FDA]
Thyrotropin-releasing hormone (TRH) receptor (TRHR) is a G-protein-coupled receptor which binds the tripeptide thyrotropin releasing hormone. TRHR is found in the brain and, when bound by TRH, acts (through phospholipase C) to increase intracellular inositol trisphosphate. It plays a crucial role in the anterior pituitary where it controls the synthesis and secretion of thyroid stimulating hormone and prolactin. The TRHR-Hek293 assay is a cell-based assay, and it has the potential to screen G protein-coupled receptors. A compound/drug can either activate (agonist) or suppress (antagonist) GPCRs that can be monitored by levels of intracellular calcium. In this assay, the Tox21 10K compound library was screened to identify potential TRHR antagonists.
Tox21 Assay Protocol Summary:
The TRHR-Hek293 cells were dispensed at 1500cells/4uL/well in 1536-well black-clear bottom plates using a Multidrop dispenser. After the assay plates were incubated at a 37 C/5% CO2 incubator for 18 hours, 4 uL of Dye-Loading Solution was added to each well. The plates were incubated at 37 C for 2 hours. For agonist mode, 23 nL of compounds dissolved in DMSO, positive controls or DMSO only was transferred to the assay plate by a pin tool. The fluorescence intensity in the plates was measured using FDSS 7000EX kinetic plate reader for 3 min at 1 sec intervals. For antagonist mode, 23 nL of compounds dissolved in DMSO, positive controls or DMSO only was transferred to the assay plate by a pin tool. After 5 min incubation at room temperature, 1 uL of TRH was added on the top of the cell/compound mixtures to achieve a final agonist concentration of 1 nM. The fluorescence intensity in the plates was measured using FDSS 7000EX kinetic plate reader for 3 min at 1 sec intervals. Each test compound was measured at 15 concentrations and in triplicates.
For orientation: Quantitative high-throughput screening tests each substance at several concentrations.
As for `CC(=O)OCC(=O)[C@@]12N=C(C)O[C@@H]1C[C@H]1[C@@H]3CCC4=CC(=O)C=C[C@]4(C)[C@H]3[C@@H](O)C[C@@]12C`, the Potency entry was “inactive”. As to `CCN(CC)CCCC(C)Nc1ccnc2cc(Cl)ccc12` (stereo not given), the activity, negative = inhibition was 0.384% [at 4.65 µM] (inactive) and -4.99% [at 10.5 µM] (inactive).

Regarding `COc1ccc(Nc2ccccc2)c(C)c1`, the Potency entry is “inactive”. In the case of `CC(c1cc2ccccc2s1)N(O)C(N)=O` (stereo not given), the Potency entry was “inactive”. With `CN(C)CCC(c1ccccc1)c1ccccn1` (stereo not given), the Potency result was “inactive”. For the molecule `C#CCN(C)Cc1ccccc1`, the Potency result is “inactive”. Turning to `COCCCOc1ccnc(CS(=O)c2nc3ccccc3[nH]2)c1C` (stereo not given), the Potency result was “inactive”. On to `OCC(CO)(CBr)CBr`, for which the Potency result is “inactive”.

As to `CCCCCC(N)=O`, the Potency entry was “inactive”. On the same count and under the same terms, next, `CN(C)CCC(c1ccc(Cl)cc1)c1ccccn1` (stereo not given): “inactive”; `C=C(C)C(=O)OCCOCCOCCOC(=O)C(=C)C`: “inactive”; `OCCOCCOCCO`: “inactive”.

With `CCCCCCCCCCCCOCCO`, the Potency entry is “inactive”. For the molecule `CC1CCC(C(C)C)C(O)C1` (stereo not given), the Potency entry is “inactive”. As for `O=C(O)c1ccc2c(c1)C(=O)OC2=O`, the Potency result was “inactive”.

`CC(=O)CC(=O)Nc1ccccc1C`: the Potency entry is “inactive”. On the same count and under the same terms, next, `CCCCC(CC)COC(=O)C(C#N)=C(c1ccccc1)c1ccccc1` (stereo not given): “inactive”; `O=S(=O)(O)c1ccc2ccccc2c1`: “inactive”; `O=[N+]([O-])c1ccc(/C=C/c2ccc([N+](=O)[O-])cc2S(=O)(=O)O)c(S(=O)(=O)O)c1`: “inactive”. `CC(=O)c1ccccc1`: the Potency entry was “inactive”.

On to `O=C(OCCOCCOC(=O)c1ccccc1)c1ccccc1`, for which the Potency entry was “inactive”. With `C=C(C)C(=O)O[C@H]1C[C@@H]2CC[C@@]1(C)C2(C)C`, the Potency entry is “inactive”. Regarding `CCCSc1ccc2nc(NC(=O)OC)[nH]c2c1`, the Potency entry is “inactive”. As to `Cc1cccnc1`, the Potency entry is “inactive”. Consider `CC1=C(C)S(=O)(=O)CCS1(=O)=O`, for which the Potency result is “inactive”.

Regarding `CC(=O)Nc1ccccc1`, the Potency entry is “inactive”.

For the molecule `CCN(CC)c1ccc(C(=O)c2ccccc2C(=O)O)c(O)c1`, the Potency entry was “inactive”.

Turning to `CCc1cccc(C)c1N`, the Potency entry was “inactive”. For the molecule `COc1cc(Cc2cnc(N)nc2N)cc(OC)c1OC`, the Potency entry was “inactive”. As for `CCCCCCCCCCCCc1ccccc1`, the Potency result was “inactive”. With `CCCCC(CC)COC(=O)CCCCC(=O)OCC(CC)CCCC` (stereo not given), the Potency entry is “inactive”. On the same count and under the same terms, next, `Cc1ccc2oc(=O)ccc2c1`: “inactive”; `FC(F)(F)c1ccc(Cl)c(Cl)c1`: “inactive”. Still for that read-out and setting: next, `O=S1(=O)CC=CC1`: “inactive”; `c1ccc2c(c1)ccc1ccccc12`: “inactive”; `COS(C)(=O)=O`: “inactive”. Consider `Nc1cc([N+](=O)[O-])ccc1O`, for which the Potency entry was “inactive”. Regarding `CCc1ccc(CCOc2ccc(CC3SC(=O)NC3=O)cc2)nc1` (stereo not given), the Potency entry was “inactive”. Take `CC(C)(C)[C@@H](O)[C@@H](Cc1ccc(Cl)cc1)n1cncn1`: the Potency result was “inactive”. On to `Fc1ccc(Br)cc1`, for which the Potency entry was “inactive”.

The values are drawn from PubChem BioAssay (Tox21).
